# Measured values published in PubChem BioAssay (NCI).
# The panel holds about 83,000 compounds, 20% with a hit somewhere; the sample as a whole holds those more often.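 Assay: single dose, 48 h. Readout: percent growth (0 = no net growth; negative = cell death). Active: <10.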 Unmarked numbers belong to inactive results. Calls of active or inactive are those of the source.
# Test system: MOLT-4 leukemia
# Assay: NCI-60 one-dose screen, 48 h (100 = growth as untreated, 0 = no growth, -100 = all killed)
# Conditions: 10 µM unless noted
# Method: Growth inhibition of the MOLT-4 human tumor cell line is measured as a screen for anti-cancer activity. Cells are grown in 96 well plates and exposed to the test compound for 48 hours. Compounds are tested at a single concentration, which is 10^-5 M for most compounds. The reported endpoint is percent growth (GI% or GIPRCNT), where numbers from 0 - 100% represent growth inhibition, and numbers from -100% - 0 represent cell death. For example, a value of 40 represents 60% growth inhibition. A value of 0 means no net growth occurred over the course of the experiment. A value of -40 indicates 40% of cells at the beginning of the experiment died by the end of the experiment. A value of -100 means all cells are dead at the end of the experiment.
# NCI-60 Human Tumor Cell Lines Screen was performed using the standard one-dose NCI protocol, which is described in more detail at https://dtp.cancer.gov/discovery_development/nci-60/default.htm.
# Compounds with GIPRCNT values below 10 were considered active. Activity score was based on GIPRCNT using the following formula: […]
# Score is 0 for GIPRCNT values of 100 or above, 50 for GIPRCNT values of 0, and 100 for GIPRCNT values of -100.
row,Compound,growth
1,Cc1csc(NC(c2ccc(Br)cc2)c2c(C)nc3ccccn23)n1 (stereo not given),87.1%
2,COc1cc(-c2nc(-c3nc4ccc(Cl)cc4[nH]3)cc3c2[nH]c2ccccc23)cc(OC)c1OC,34.4%
3,O=C1/C(=C/c2ccc([N+](=O)[O-])cc2)CN(C(=O)CCN2CCC(=NO)CC2)C/C1=C\c1ccc([N+](=O)[O-])cc1,-7.02% (active)
4,COC(=O)c1cccc2c1N(C)c1c(cccc1C(=O)OC)CC2,97.4%
5,Oc1ccc(Cl)cc1-c1cc(-c2ccc(F)cc2)n[nH]1,60.9%
6,Nc1cccc(-c2nc3sccn3c2-c2ccnc(NCCCNS(=O)(=O)c3cccc4ccccc34)n2)c1,10.3%
7,C=CCSc1n[nH]c(-c2cccs2)n1,99.5%
8,COc1ccc(/C=C\c2cc(OC)c(OC)c(OC)c2)cc1OC(=O)c1cccc(Cn2cc(CCOC(=O)c3cccc(Cn4nnc5c4C(=O)c4ccccc4C5=O)c3)nn2)c1,20.7%
9,C=C[C@@H]1C[C@H](O)Cc2cc(F)ccc2N1,-34.3% (active)
10,COc1ccc(-n2c(=S)sc3c(Cl)nc(C)nc32)c(OC)c1,-1.97% (active)
11,CC(C)NCCCNC1=C(Cl)C(=O)c2ccccc2C1=O,-45.8% (active)
12,Clc1ccc2c(NC3CCC(NC4CCCCC4)CC3)ccnc2c1 (stereo not given),56.9%
13,CCCCCCCCCCCCCCCCCCNC(=O)[C@H]1CSC(c2cccs2)N1 (stereo not given in full),3.87% (active)
14,COc1cc(-c2nn(-c3cccc(NC(=O)Nc4cccc(C(F)(F)F)c4)c3)cc2-c2ccncc2)ccc1Cl,-26.3% (active)
15,N=C(N)c1ccc(-c2ccc(-c3ccc4ccccc4c3)s2)cc1,76.3%
16,Cc1nn(-c2ccc(Cl)cc2)c2ncnc(N/N=C/c3cccc([N+](=O)[O-])c3)c12,15.4%
17,Clc1cc(Cl)c2nc(-c3ccc(-c4ccc(/C=N/NC5=NCCN5)cc4)s3)cn2c1,73%
18,Cc1ccc2[nH]c(=O)c3c(c2c1)Oc1ncn2nc(-c4ccco4)nc2c1C3c1ccc(Cl)cc1 (stereo not given),103%
19,COc1ccc(C(=O)c2cc(OC)c(OC)c(OC)c2OC)cc1O,44.2%
20,COc1ccc(S(=O)(=O)NCCCNc2nccc(-c3c(-c4cccc([N+](=O)[O-])c4)nc4sccn34)n2)cc1,22.5%

row,Compound,growth
1,C=C[C@@H]1C[C@@H]2Cc3cc(Cl)ccc3N1O2,26.4%
2,CCCCNC(=O)Oc1ccc(/C(=C(\C)c2ccccc2)c2ccc(OCCN(CC)CC)cc2)cc1,42%
3,c1ccc(-c2nnc(-c3ccccn3)s2)nc1,109%
4,Cc1cccc(/C=N/Nc2cc(C)c3cccc(C)c3n2)n1,67.9%
5,CCN(CC)c1ccc(C(=N)c2ccc(N(CC)CC)cc2)cc1,-23.5% (active)
6,COc1ccc(Nc2[nH]n3c(=O)cc(C)nc3c2C(N)=O)c(OC)c1,116%
7,Clc1cc(Cl)cc(-c2ccc(-c3ccc(/C=N/NC4=NCCN4)cc3)s2)c1,14.7%
8,O=[N+]([O-])c1ccc(-c2cn(-c3ccccc3)c(-c3ccccc3)n2)cc1,62.7%
9,CC1=NC2=CC=CC3=NC(C(Cl)(Cl)Cl)=NC(=N1)N23,4.18% (active)
10,COc1cc(C(=O)/C=C/c2ccc3nc(-c4cc(F)cc(F)c4)sc3c2)cc(OC)c1OC,103%
11,CCN(CC)c1ccc(N=O)cc1,44.9%
12,Cc1ccc(Nc2nnc(-c3ccc(Cl)cc3)o2)c(C)c1,61.7%
13,Cc1cc(N/N=C/c2nc(-c3ccccc3)oc2C)c2cc(Cl)ccc2n1,-39.2% (active)
14,COc1cc(-c2nn(-c3cccc(NC(=O)Nc4ccc(Cl)c(Cl)c4)c3)cc2-c2ccncc2)ccc1Cl,-11.1% (active)
15,COc1ccc(C2C=C(c3ccc(N)cc3)N=C3SC=CN32)cc1OC (stereo not given),90.6%
16,O=C(c1c[nH]c(=O)c(-c2ccccc2)c1)c1ccccc1O,96.1%
17,Cc1cc(C)n(-c2nnc3n2N=C(c2ccc(-c4ccccc4)cc2)CS3)n1,28.5%
18,CCOC(=O)c1cc(C(=O)c2cc(OC)c(OC)c(OC)c2)n2c1ccc1ccccc12,33.4%
19,CC[N+](CC)=c1cc2oc3cc(N(C)C)ccc3nc-2cc1C,21.8%
20,Nc1nnc(-c2ccc3ccccc3c2O)o1,75.5%
